The list is not random: actives were taken first. Their share in the collection is about 14%.
Shiga toxin inh: A qHTS for Small Molecule Inhibitors of Shiga Toxin | inhibition, % at 38.7 µM | 290,000 tested, 9.2% active | Vero cells, Shiga toxin protein synthesis inhibition reporter | AID 2315, 2010; in the data active = inhibition mostly above about 28%, no sharp cut-off; inactive = mostly below about 43%; also: 0% is about no effect
NS1 inh: qHTS Assay for Inhibitors of Influenza NS1 Protein Function; Potency, µM (series often up to 46.1 µM), without a hit: top-dose activity, positive = more growth; 270,000 tested, 0.4% active; AID 2326, 2010; calls by dose curve; also: potency is read from the fitted curve at half-maximal effect; actives are rising curves; nearly all actives have a fitted effect of over 50% in size
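Growth recovery, yeast-based: influenza A NS1 expressed in S. cerevisiae causes slow growth, and suppressors are detected by OD600. The parent strain without NS1 is used as positive control.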
Giardia FBPA inh: qHTS Assay for Inhibitors of Fructose-1,6-bisphosphate Aldolase from Giardia Lamblia. Potency, µM (highest dose often 59.6 µM), for inactives: top-dose activity, negative = inhibition, actives largely listed as inhibitors. 290,000 tested, 0.71% active. A8B2U2. AID 2451, 2010. purified Giardia FBPA; also: potency is read from the fitted curve at half-maximal effect; % is scaled to controls: 0 for no effect and ±100 for the full control effect; nearly all actives have a fitted effect of over 55% in size
Target sequence (A8B2U2 whole entry, looked up): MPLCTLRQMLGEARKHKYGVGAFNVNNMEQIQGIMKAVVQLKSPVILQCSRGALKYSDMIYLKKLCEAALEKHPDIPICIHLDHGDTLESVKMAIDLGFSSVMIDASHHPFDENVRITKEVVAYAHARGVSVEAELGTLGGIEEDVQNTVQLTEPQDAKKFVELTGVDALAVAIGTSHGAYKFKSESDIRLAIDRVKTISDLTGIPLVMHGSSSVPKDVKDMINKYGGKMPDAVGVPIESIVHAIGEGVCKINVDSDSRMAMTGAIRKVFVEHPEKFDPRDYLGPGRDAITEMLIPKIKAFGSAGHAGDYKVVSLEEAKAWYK
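Giardia FBPA (40 nM reagent) was preincubated 10 min at RT with compound (up to 57.5 uM final), then substrate plus GAPDH/TPI/NAD/arsenate coupling system with diaphorase/resazurin was added; resorufin fluorescence (525/598 nm) was read after 20 min.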
LmPK inhibitor: qHTS Assay for Inhibitors of Leishmania Mexicana Pyruvate Kinase (LmPK); purified LmPK, Kinase-Glo ATP luminescence, 1 h; Q27686; 290,000 tested, 0.37% active; Potency, µM (doses to about 57.5 µM), for the others: at the top dose activity change, negative = inhibition, most hits filed as inhibitors; also: potency is read from the fitted curve at half-maximal effect; % is scaled to controls: 0 for no effect and ±100 for the full control effect
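qHTS format; LmPK 0.1 nM; substrates PEP 0.5 mM and ADP 0.1 mM. One-hour room-temperature incubation, then coupled luciferase luminescence; 0.5 nM enzyme wells mark activation.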
CHX counter: Cycloheximide Counterscreen for Small Molecule Inhibitors of Shiga Toxin; AID 2314, 2010; cell reporter, cycloheximide protein synthesis inhibition counterscreen; 300,000 tested, 12% active; max response, %; in the data active = max response mostly above about 13%, no sharp cut-off; inactive = mostly below about 14%; also: read at 38.3 µM for the half of the compounds with a filed dose; 0% is about no effect
Active calls of the source: *; i = inactive; ? = inconclusive; . = no result given; + = active, no number; [ ] = another dose, or the depositor's remark. Unless noted, calls follow the shape of the dose curve; as a rule, active = well fitted curve in the direction sought with a large enough effect; inconclusive = small, poorly fitted or top-dose-only effect, or another doubt; inactive = no such curve, though single readings can be large; an effect the other way counts as inactive or inconclusive.

SMILES | Shiga toxin inh | NS1 inh | Giardia FBPA inh | LmPK inhibitor | CHX counter
CC(=O)c1ccccc1NC(=O)COC(=O)/C(=C/c1ccccc1)n1nnnc1C | -8 | -14% | . | -2% | -3
NS(=O)(=O)c1cc(C(=O)NCCc2ccccn2)ccc1Cl | 22 | -3% | 2% | -1% | -2
CN(C)/C=C/C(=O)c1cnc(-c2ccccc2Cl)s1 | 87* | 9% | 0% | -1% | 45*
O=C(Nc1ccccc1F)c1coc(=O)c(Br)c1 | + | . | 2% | 17% | 51*
Cc1ccc(NC(=S)NCc2ccccc2)c(C)c1 | 64 | -26% | -13% | 2% | 10*
CCn1ccc(C(=O)N2CCN(c3ncccn3)CC2)n1 | 17 | -4% | . | -3% | -1
CC(C)c1nnc(NC(=O)c2nc(S(=O)(=O)Cc3ccccc3)ncc2Cl)s1 | 75* | 13% | . | 1% | 67*
O=C(Cc1c(F)cccc1Cl)Nc1ccccn1 | 37* | 3% | 4% | -4% | 10
CC1(C)CC[C@]2(C(=O)O)CC[C@]3(C)C(=CCC4[C@@]5(C)CC[C@H](O)C(C)(C)C5[C@H](O)C[C@]43C)C2C1 (stereo partly specified) | . | . | 28% | . | .
CCOc1ccccc1NC(=O)CSc1ccc(-c2sc(C)nc2C)nn1 | -3 | -28% | . | 2% | -1
COc1ccc(C(O)Cn2ccsc2=NC(C)=O)cc1 (stereo unspecified) | -25 | 2% | -24% | -6% | 8
Cc1ccc2nc(-c3ccc(NC(=S)NC(=O)CC(C)C)cc3)sc2c1 | + | 3% | 5% | -2% | 34*
Cc1cccc(N(C)C(=O)c2cc3cc4ccc(C)cc4nc3o2)c1 | + | -55% | 7% | -3% | 39*
Cc1ccc(C(NC(=O)c2ccccc2)C(Cl)(Cl)Cl)cc1 (stereo unspecified) | 27 | 13% | -4% | 2% | -3
CCCC[C@]12Cc3cc(C#N)ccc3C(O1)c1c(cc(C)n(Cc3ccccc3)c1=O)O2 | i | 19% | -5%[12.9 µM] | -4%[11.5 µM] | 1
CCOc1ccc(CN(C)C(=O)CNC(=O)C2CCCCC2)cc1 | 14 | 14% | . | -2% | 1
O=C(Nc1ccc(C(=O)c2ccccc2)cc1)c1ccccc1 | 148* | -41% | 14% | 3% | 56*
COc1ccc(-n2ncc3c(N4CCCCC4)ncnc32)cc1 | -23 | -17% | -4% | 16µM* | -6
C=CCN(c1ccc(C(=O)NCCSc2ccccc2)cc1)S(C)(=O)=O | 120* | -9% | 12% | 0% | 33*
CCCc1cc(C(=O)Nc2sc(C)c(C)c2C(=O)OCC)no1 | -6 | 8% | 3% | -4% | -2
Cc1csc2nc(CSc3nc4ccccc4o3)cn12 | 71* | -136% | ? | -23% | 53*
CCOc1ccccc1C1N=C(c2ccc(OC)cc2)CC(c2ccccc2O)N1 (stereo unspecified) | 114* | . | 1% | 0% | 46*
C[C@@H](CCCCC(=O)Nc1ccc(C(F)(F)F)cc1)NCCc1cnc[nH]1 | . | . | 5% | . | .
NC(=O)Cc1nc(-c2ccccc2)cs1 | -2 | 16% | 0% | -1% | 6
CO/N=C/C(C#N)=C/c1ccc(OC)cc1 | 61* | -1% | 0% | 0% | 43*
SMILES | Shiga toxin inh | NS1 inh | Giardia FBPA inh | LmPK inhibitor | CHX counter
CC12CCC=CC1C(c1ccc(F)c(Br)c1)N(Cc1ccccc1)C2=O (stereo unspecified) | -3 | . | 11% | . | 2
O=C(Nc1ccc2c(c1)OCCO2)Nc1ccc2c(c1)OCO2 | 62* | . | -11% | -12% | 33*
O=C(CSc1cn(CCNC(=O)c2cccs2)c2ccccc12)NC1CCCCC1 | 12 | -10% | -2% | -6% | 1
Cc1cccc(-c2cccc(NC(=O)C3CCCN(C(=O)c4csc(C)n4)C3)c2)c1 (stereo unspecified) | 46* | 3% | -3% | 12% | 17*
O=C(COc1ccc(Br)cc1Br)NC(=O)NC1CCCC1 | 142* | . | -1% | 1% | 59*
Cc1ccnc(N=Cc2c(O)ccc3oc4c(c23)CCCC4)c1 | 8 | -7% | -17% | 0% | 26*
O=C(Nc1ccccc1-c1ccccc1)c1ccc(Br)o1 | -16 | -71% | 5% | 2% | 3
CNC(=O)NC(=O)CN1C(=O)NC2(CCOc3ccccc32)C1=O (stereo unspecified) | 28 | 2% | . | -2% | -5
Cc1nc2ccc(-c3nc4cc(N)ccc4o3)cc2[nH]1 | 27* | 14% | 1% | ? | 21*
COC1=C(Nc2ccc(O)cc2)C(=O)c2ccccc2C1=O | 77* | -14% | ? | -20% | 28*
c1ccc2c(c1)CC/C2=N/Nc1nc2ccccc2[nH]1 | 119* | . | -20% | -6% | 47*
Cn1cnnc1SCC(=O)Nc1ccc(OCc2ccccc2)cc1 | 90* | . | 1% | 2% | 48*
CC(OC(=O)CNC(=O)c1ccc2ccccc2c1)C(=O)NC1CCCCC1C (stereo unspecified) | -9 | -10% | . | 1% | -2
O=C(NC(=S)Nc1ccccn1)c1ccco1 | 58* | 1% | ? | -29% | 47*
COc1ccccc1CCNC(=O)C1CCC(=O)N(Cc2ccccc2OC)C1 (stereo unspecified) | 23 | 5% | . | 0% | 15*
COc1ccc(/C(N)=N/OC(=O)c2ccc3c(c2)OCO3)cc1 | 46* | -29% | -4% | -8% | 52*
CCOc1ccc(NC(=O)Nc2cccc(C(=O)O)c2)cc1 | -11 | . | 1% | -4%[11.5 µM] | -1
COc1ccccc1C(=O)Nc1ccc(C(=O)N2CCCC2)cc1 | 33 | -5% | 0% | ? | 16
CN1C(=O)C(=O)/C(=C(/O)c2ccc(Br)cc2)C1c1ccc(Cl)cc1 (stereo unspecified) | . | -12% | 6% | 7% | 1
CNc1nc(Cl)nc2c1ncn2CC(COC(=O)C(C)(C)C)COC(=O)C(C)(C)C | -7 | . | -13% | . | -6
O=C(NNC(=S)NC1CCCCC1)c1ccc2c(c1)OCO2 | -4 | 6% | -1% | -4% | -2
CCCC[C@@H]1C[C@H]1C(NC(=O)Cc1ccccc1)c1ccc(Cl)cc1 (stereo partly specified) | . | . | 4% | . | .
CSc1ccccc1NC(=O)Nc1ccc(Cl)cc1 | 83 | -130% | -14% | ? | 55*
COCc1cc(C)nc(Sc2nc3c(c(=O)n(C)c(=O)n3C)n2C)c1C#N | -6 | 4% | 8% | -1% | 44
O=C1c2cccc3c(N4CCCCC4)ccc(c23)C(=O)N1c1ccccc1O | 19 | 4% | -6% | -1% | -1
COc1cccc([C@H]2Oc3ccc(OC)cc3/C(=N\O[C@@H]3O[C@H](COC(C)=O)[C@H](OC(C)=O)[C@H](OC(C)=O)[C@H]3OC(C)=O)[C@@H]2O)c1 | . | . | 0%[12.9 µM] | . | .
CC(C)(C)OC(=O)CC12CCCCC1NC(=O)O2 (stereo unspecified) | 9 | 2% | 6% | -1% | 1
O=C(O)c1cc(Oc2ccc([N+](=O)[O-])cc2)cc(Oc2ccc([N+](=O)[O-])cc2)c1 | -8 | . | 20% | . | -7
Cc1cc(N2CCOCC2)nc2ccc(NC(=S)N3CCCCC3C)cc12 (stereo unspecified) | 19 | . | -29% | 3%[11.5 µM] | 31*
CC(C)c1ccc(NC(=O)COc2nncc3ccccc23)cc1 | 43* | 3% | 0% | 1% | 24*

Screening results (PubChem BioAssay)
